About 1,900 (79%) of roughly 2,400 compounds were called active.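 Rule for the calls: active = inhibition above the mean of all tested compounds plus 3 SD (cut at about 3% in these data); inactive = the rest.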 The set was probably picked from earlier hits. A selection follows.

For orientation: inhibition means the change of the read-out against control, counted positive when it falls.

A short description of the assay: StAR reporter signal changes without DAX1, counter-screen for DAX1 inhibitor project, cell-based, luminescence, AF-2 mutant SF-1, transactivation (AID 652136).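 Note: 0% = DAX-1 transfected cells with DMSO and 100% = cells without DAX-1 with DMSO.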 The conditions noted are these: HEK293 StAR-luciferase, SF-1 AF2 mutant, at 6.8 µM, active compounds read high. (In general: Counterscreens check selectivity or assay interference.)
In the case of `COc1ccc(-c2csc(-c3cccs3)n2)cc1OC`, the inhibition was 5.61% (active).
Consider `CCN(CC(=O)Nc1c(F)cccc1F)C(=O)c1cnc(C)cn1`, for which the inhibition is 0.25% (inactive).
With `CC(C)c1ccc(Nc2ncccc2C#N)cc1`, the inhibition is 5.42% (active).
In the case of `Cc1nc(NC(=O)c2ccc3c(c2)OCCO3)ccc1Br`, the inhibition was 7.07% (active).
On to `CCCc1cc(C(=O)Nc2ccc(C(=O)OC)cc2)cs1`, for which the inhibition was 3.67% (active).
Regarding `Cc1nn(-c2ccc([N+](=O)[O-])cc2)c(N)c1-c1ccccc1`, the inhibition was 6.97% (active).
On to `Cc1cc(C)c(C)c(S(=O)(=O)N2CCN(C(=O)c3ccc4c(=O)n5c(nc4c3)CCC5)CC2)c1C`, for which the inhibition is -0.34% (inactive).
`O=C(c1cnn(-c2ccc(Cl)cc2)c1)c1ccccc1O`: the inhibition is 7.41% (active).
With `CC(=O)Nc1cccc(-c2csc(Nc3cccc(C)n3)n2)c1`, the inhibition is 8.58% (active).
`O=C(Nc1ccc2c(c1)CCC2)c1ccc(Br)s1`: the inhibition was 5.35% (active).
For the compound `O=C(Nc1ncccc1O)c1ccc(C(=O)c2ccccc2)cc1`, the inhibition was 35.8% (active).
As to `Cc1nc2cc(NC(=O)Nc3cccc(F)c3)ccc2n1C`, the inhibition is 8.9% (active).
On to `O=C(Nc1ccc(Cl)c(Cl)c1)c1ccccc1NC(=O)C1CC=CCC1C(=O)O` (configuration not stated), for which the inhibition was 4.5% (active).
Consider `COc1ccc(C(=O)NCC[N+](C)(C)C)cc1`, for which the inhibition is 1.97% (inactive).
`Brc1ccc2nc(N3CCCC3)sc2c1`: the inhibition is 4.08% (active).
As to `Clc1ccc(Nc2nc(-c3cccs3)cs2)nc1`, the inhibition was 7.52% (active).
Consider `COc1ccc(Nc2ncc(F)c(N3CCOCC3)n2)cc1`, for which the inhibition was 7.01% (active).
Consider `CC(C)Cc1cc(C(=O)NCCc2ccccc2)no1`, for which the inhibition is 4.55% (active).
Turning to `CC(C)(O)C#Cc1ccc(CNC[C@H]2O[C@@H](n3cnc4c(=O)[nH]c(N)nc43)[C@H](O)[C@@H]2O)s1`, the inhibition is -0.84% (inactive).
On to `Cc1c(C(=O)Nc2ccccn2)oc2ccc(Br)cc12`, for which the inhibition is 8.11% (active).
As to `Cc1ccc(-c2nc3ccc(Br)cn3c2Cc2ccccc2C(F)(F)F)cc1`, the inhibition was 3.81% (active).
In the case of `O=C(NCCOc1ccccc1)c1ccccc1F`, the inhibition was 6.6% (active).
`O=C1C(C=NCC2CCCO2)=C(O)c2ccccc21` (configuration not stated): the inhibition was 4.34% (active).
Next, `CNCC(O)c1ccc(O)c(O)c1` (configuration not stated): -2.85% (inactive).
For `Cc1cc(OCc2cc(C(=O)NCc3cc(C(C)C)no3)no2)cc(C)c1Cl`, the inhibition was 3.41% (active).
Turning to `OC(c1ccccc1)c1nc(-c2cnc3ccccc3c2)cs1` (configuration not stated), the inhibition was 6.87% (active).
Then `CC1CCN(C(=O)COC(=O)c2cc(=O)[nH]c3ccccc23)CC1`, with 5.98% (active); and `COc1cc(/C=N/O)ccc1OCc1ccc([N+](=O)[O-])cc1`, with 6.8% (active).
Then `Fc1ccc2cnc(-c3ccccc3)cc2c1`, with 5.1% (active); and `CC[C@]1(O)CC2CN(CCc3c([nH]c4ccccc34)[C@@](C(=O)OC)(c3cc4c(cc3OC)N(C=O)[C@H]3[C@@](O)(C(=O)OC)[C@H](OC(C)=O)[C@]5(CC)C=CCN6CC[C@]43[C@@H]65)C2)C1` (some centres not stated), with -7.3% (inactive); and `Cc1cc(N)n2nc(-c3ccc(C(C)(C)C)cc3)cc2n1`, with 8.64% (active).
In the case of `COc1ccc(/C=C/C(=O)Nc2ccc(C34CC5CC(CC(O)(C5)C3)C4)cc2)cc1OC`, the inhibition is -4.01% (inactive).
Turning to `COc1ccc(-c2cn3ccc(C)cc3n2)cc1`, the inhibition was 3.87% (active).
Consider `CC(=O)Nc1cccc(C(=O)OCC(=O)c2ccc3c(c2)OCO3)c1`, for which the inhibition is 5.14% (active).
Regarding `CC(C)(C)c1csc(NC2=NS(=O)(=O)c3ccccc32)n1`, the inhibition was 7.77% (active).
`O=C(c1cc(-c2cccs2)on1)N1CCCCC1`: the inhibition was 4.85% (active).
In the case of `O=C(Nc1ccn(Cc2ccccc2)n1)c1n[nH]c([N+](=O)[O-])c1Cl`, the inhibition was 3.58% (active).
Regarding `CCOc1ccc(S(=O)(=O)Nc2cccc(C(=O)NCC3(N4CCCCC4)CCCCC3)c2)cc1`, the inhibition is 5.11% (active).
For the compound `CCc1ccc(NC(=O)N2CCc3ccccc3C2)cc1`, the inhibition was 2.82% (inactive).
Next, `CN1CCN(c2ccc(NC(=O)c3ccc4c(c3)OCCO4)cc2Cl)CC1`: 4.72% (active).
Take `Cc1csc(SCC(=O)Nc2sccc2C#N)n1`: the inhibition was 10.8% (active).
For `CCCc1cc(C(=O)Nc2ccc(Cl)cn2)cs1`, the inhibition is 6.47% (active).
In the case of `O=c1c2c(nc3n1CCCCC3)sc1c(O)cccc12`, the inhibition was 7.48% (active).
Regarding `CCCNC(=O)C1CC(=O)N(c2ccc(OCc3ccccc3)cc2)C1` (configuration not stated), the inhibition is 4.36% (active).
`O=C(NCC1CCCO1)c1cc2c(s1)CCCC2` (configuration not stated): the inhibition is 4.63% (active).
Take `CCOC(=O)c1c(S(=O)(=O)Nc2ccc(CN3CCC(C)CC3)cc2)c(C)n(C)c1C`: the inhibition was 1.43% (inactive).
Take `CCN(c1ccccc1)S(=O)(=O)c1ccc(OCC(=O)N2CCCC2)cc1`: the inhibition was 1.13% (inactive).
Take `O=C(CSc1cccc[n+]1[O-])c1ccc(-c2ccccc2)cc1`: the inhibition is 1.01% (inactive).
Then `Nc1c(C(=O)Nc2ccc3c(c2)OCCO3)nnn1Cc1ccccc1`, with 7.14% (active); and `O=C(Nc1ncccc1O)c1ccc(S(=O)(=O)N2CCCC2)cc1`, with 5.53% (active); and `O=C(CCc1ccccc1)Nc1ncc([N+](=O)[O-])s1`, with 1.92% (inactive).
Next, `O=C(Nc1ccc(NC(=O)c2cccs2)cn1)c1ccco1`: 6.87% (active).
Take `O=C(NC(=S)Nc1ccc(Cl)cc1Cl)C1CC1`: the inhibition was 3.76% (active).
Then `Cc1ccnc(NC(=O)CNC(=O)c2ccccc2)c1`, with 2.35% (inactive); and `COc1ccc(OCc2cc(C(=O)N3CCCC3)no2)c2ccccc12`, with 6.26% (active); and `O=c1oc(/C=C/c2ccccc2)nc2ccccc12`, with 7.24% (active).
`COc1ccc(-c2cn3ccsc3n2)cc1`: the inhibition is 6.15% (active).

(Values after PubChem BioAssay AID652136 (The Scripps Research Institute Molecular Screening Center, 2013).)
